Screening results (PubChem BioAssay)
Shown are actives, neighbours in structure and some others; about 2.2% of the full set was active somewhere.
p-CIP stab down: p/CIP-EGFP fusion destabilizers, primary screen, fluorescence, F442A cells | 16 h | decrease of EGFP signal, % at 10 µM | 0.01% of 290,000 active | AID 1984, 2009;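 active means EGFP signal decrease of at least 30% at 10 µM or well 3 SD below plate mean, unless failing retest; inactive means the rest, including hits failing retest or dose response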
HDAC3 inh: HDAC3 deacetylase inhibitors, primary screen, biochemical, fluorescence, cell-free homogeneous; Histone deacetylase 3 (Homo sapiens), O15379; recombinant HDAC3, fluorogenic peptide/trypsin coupled; inhibition, % at 8.3 µM; 0.15% of 320,000 active; in the data active means inhibition above about 26%, passing the limit was not always enough
PvdQ acylase: P. aeruginosa PvdQ acylase inhibitors, primary screen, biochemical, fluorescence, plate reader and imaging, single point. purified PvdQ acylase. inhibition, % at 10 µM. PvdQ acylase [Pseudomonas aeruginosa LESB58]. 0.063% of 340,000 active; in the data active means inhibition above about 30%, passing the limit was not always enough;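 further: 0% = vehicle neutral wells and 100% = reference inhibitor wells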
GASC-1 inh: inhibitors of GASC-1 histone demethylase, primary screen, biochemical, fluorescence, DELFIA europium | Lysine-specific demethylase 4C (Homo sapiens), Q9H3R0 | GST-JMJD2C(1-420) H3K9me3 demethylation | inhibition, % at 2.35 µM | 0.069% of 330,000 active | AID 2099, 2009;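 active means more than half of a compound's replicate wells show inhibition beyond 50%, single wells judged on their own value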;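 further: signal counts dimethyl H3K9 product captured on neutravidin plate; 0% = median of DMSO wells and 100% = 0.3 times that DMSO median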
SUMO Mot1 rescue: yeast Mot1-301 growth rescue at high temperature, primary screen, SUMOylation pathway inhibitor project, S. cerevisiae, ATP luminescence, 38.5C | growth rescue, % at 18.8 µM | S. cerevisiae Mot1-301 growth rescue; percent above DMSO median, 100 means doubled | 1% of 320,000 active;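 active means every valid replicate shows activation above 250% relative to neutral control wells; inactive means the rest, any valid replicate at or below 250%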;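 further: OY570 slx delta 5 strain wells were the positive control but not used for scaling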
PHOSPHO1 inh: PubChem AID 1565; recombinant PHOSPHO1, absorbance phosphatase assay; inhibition, % at 13.3 µM; 1.1% of 290,000 active; Phosphoethanolamine/phosphocholine phosphatase (Homo sapiens), Q8TCT1; in the data active means inhibition above about 60%
Yeast Mot1 SUMO: growth restoration of Mot1-301 yeast on galactose, dose response, SUMO pathway inhibitor project, whole organism, S. cerevisiae, ATP luminescence, cherry-picked samples. S. cerevisiae Mot1-301 galactose growth, 24 h; -100 = growth of slx-deleted rescue strain. 2,300 tested, under 10 active. growth activity, percent, % at 42 µM. shares compounds with SUMO Mot1 rescue. AID 493004, 2010;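 active means Signal drops as the depositor expects, and the fitted half-maximal dose is no more than ten times the top valid tested dose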;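 further: more negative values mean stronger growth rescue toward the control strain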
* = called active by the depositor; · = no result shown; + = active, no number.

SMILES | p-CIP stab down | HDAC3 inh | PvdQ acylase | GASC-1 inh | SUMO Mot1 rescue | PHOSPHO1 inh | Yeast Mot1 SUMO
Cc1cc(/C=N/NC(=O)c2ccsc2)c(C)n1-c1cnccn1 | 1 | 6 | 9 | 1 | 555* | 33 | 0
CC1(C)C2CCC1(CS(=O)(=O)N1CCC(C(=O)O)CC1)C(=O)C2 (stereo not drawn) | 1 | · | -2 | -2 | 40 | 4 | ·
COc1ccc(N2CCN(C3CCCN(Cc4cccc(OC)c4)C3)CC2)cc1 (stereo not drawn) | -1 | -1 | 0 | 12 | 667* | 34 | 0
Cc1ccc(C)c(N(C(=O)c2csnn2)C(C(=O)NC2CCCCC2)c2ccccn2)c1 (stereo not drawn) | -3 | 6 | -17 | 2 | 7 | 52 | ·
CCOC(=O)CSc1nc2ccccc2c(=O)n1CC | -9 | -2 | 3 | 13 | -8 | 12 | ·
CC1(c2ccc([N+](=O)[O-])c(CS(=O)(=O)c3ccccc3)c2)OCCO1 | 11 | -1 | -7 | 14 | -22 | 32 | ·
Cc1ccccc1Cn1cc(NC(=O)c2cc3nc(-c4ccco4)cc(C(F)(F)F)n3n2)cn1 | -5 | 9 | -7 | 11 | 360* | 21 | 0
COc1ccc(NC(=O)c2cc(C)no2)cc1Cl | 7 | -3 | -8 | -4 | 432* | 46 | 0
Cn1c(=O)c2c(ncn2CC(=O)OCC(=O)NNC(=O)c2ccc(Cl)cc2)n(C)c1=O | · | 1 | -14 | -1 | -22 | · | ·
COc1ccc(-c2csc(Nc3cc(C)ccn3)n2)cc1C | 0 | 10 | -7 | -3 | 515* | -5 | 0
Cc1ccc(S(=O)(=O)N2CCN(C(=O)CN3CCN(c4ccc(O)cc4)CC3)CC2)cc1 | · | · | -10 | · | · | · | ·
Oc1cccc(/C=N/N2CCN(C3c4ccccc4-c4ccccc43)CC2)c1 | -23 | 9 | -8 | 6 | -6 | 3 | ·
O=C(CN1CCN(C(=O)c2ccccc2)CC1)Nc1ccc(Cl)cc1F | 1 | -2 | -9 | -7 | 6 | 3 | ·
Cc1cc(C)n2nc(SCC(=O)Nc3ccccc3C)nc2n1 | -1 | 0 | -17 | 6 | -2 | 42 | ·
C/C(=N\NC(=S)Nc1ccccc1)C1Cc2ccccc2C(=O)O1 (stereo not drawn) | 4 | 2 | · | -9 | 393* | 13 | 0
CCOC(=O)[C@@H]1[C@H]2COc3cc(OC)ccc3[C@H]2N2C(=O)N(c3cccc(F)c3)C(=O)[C@@]12C | · | 3 | 1 | 5 | 9 | · | ·
O=C(O)CCc1ccc(-c2cccs2)n1NC(=O)c1ccc(O)cc1 | -11 | 4 | -12 | 5 | -31 | 0 | ·
O=C1C2C(C(=O)N1/N=C/c1cccc([N+](=O)[O-])c1)C1C=CC2C12CC2 (stereo not drawn) | 3 | 4 | -8 | 6 | -5 | -10 | ·
[O-]/C(=C(\C(=S)NCc1ccccc1)[n+]1ccccc1)c1ccc(Cl)s1 | -5 | 2 | -2 | -5 | 12 | -10 | ·
Clc1cc(Br)ccc1OCCOCCN1CCOCC1 | -8 | 4 | -1 | 6 | 504* | 5 | 0
COc1cccc(-n2cc(CNC(=O)C3CCC(=O)N(C4CC4)C3)cn2)c1 (stereo not drawn) | -1 | -4 | -13 | 6 | -1 | 40 | ·
COc1cc(C(=O)Oc2cccnc2)cc(OC)c1OC | -1 | 3 | -15 | -2 | 481* | · | 0
CCOc1ccc(Br)cc1CNCCN1CCOCC1 | -3 | 1 | -2 | -6 | 399* | -3 | 0
COc1ccc(/C=N/NC(=O)c2c(C)nc3ccccn23)cc1[N+](=O)[O-] | -15 | 0 | -2 | 1 | 569* | 47 | 0
